Test in all cases: DAPPL (digital affinity profiling via proximity ligation, sequencing); 10 mM Tris-HCl pH 7.5, 50 mM NaCl, 1 mM DTT, 4% glycerol, room temperature, 30 min; GST-TFs on glutathione beads, 16-mer random dsDNA library, 0.1% formaldehyde crosslink after washing; high values mean tight binding
The target in one experiment is T1, FEV (Homo sapiens, UniProt Q99581 1-238).
T1 sequence: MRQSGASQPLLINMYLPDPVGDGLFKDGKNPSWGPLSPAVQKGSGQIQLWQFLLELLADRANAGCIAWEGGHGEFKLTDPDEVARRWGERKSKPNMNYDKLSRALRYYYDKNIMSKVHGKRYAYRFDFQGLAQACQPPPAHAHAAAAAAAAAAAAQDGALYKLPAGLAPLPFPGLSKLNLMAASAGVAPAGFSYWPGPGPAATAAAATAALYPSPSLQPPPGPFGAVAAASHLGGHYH
As to conditions: protein: recombinant; tags: N-terminal GST; dsDNA, one strand shown. In a few lines:
(§1)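 Pools were built from human transcription factors expressed in yeast as GST fusions, captured on glutathione beads and DNA-barcoded, along with a tag-only sample. Incubation with 200 nmole of a 16-mer random double-stranded DNA library lasted 30 min at room temperature in Tris/NaCl/DTT/glycerol buffer, and was followed by washing, 0.1% formaldehyde crosslinking, proximity ligation, PCR amplification and Illumina NextSeq500 sequencing. Binding signal is the quotient of each hexamer's read frequency for a factor and its frequency for the tag-only sample.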

For the next experiment, the target named is ETV5 (Homo sapiens, UniProt P41161 1-510). As to conditions: protein: recombinant; tags: N-terminal GST; dsDNA, one strand shown. An outline of the steps:
as §1

In a further experiment the target is HSF1 (Homo sapiens, UniProt Q00613 1-529). As to conditions: protein: recombinant; tags: N-terminal GST; chain copies: 3; dsDNA, one strand shown. An outline of the steps: as §1
Sequence of HSF1 (Q00613 whole entry): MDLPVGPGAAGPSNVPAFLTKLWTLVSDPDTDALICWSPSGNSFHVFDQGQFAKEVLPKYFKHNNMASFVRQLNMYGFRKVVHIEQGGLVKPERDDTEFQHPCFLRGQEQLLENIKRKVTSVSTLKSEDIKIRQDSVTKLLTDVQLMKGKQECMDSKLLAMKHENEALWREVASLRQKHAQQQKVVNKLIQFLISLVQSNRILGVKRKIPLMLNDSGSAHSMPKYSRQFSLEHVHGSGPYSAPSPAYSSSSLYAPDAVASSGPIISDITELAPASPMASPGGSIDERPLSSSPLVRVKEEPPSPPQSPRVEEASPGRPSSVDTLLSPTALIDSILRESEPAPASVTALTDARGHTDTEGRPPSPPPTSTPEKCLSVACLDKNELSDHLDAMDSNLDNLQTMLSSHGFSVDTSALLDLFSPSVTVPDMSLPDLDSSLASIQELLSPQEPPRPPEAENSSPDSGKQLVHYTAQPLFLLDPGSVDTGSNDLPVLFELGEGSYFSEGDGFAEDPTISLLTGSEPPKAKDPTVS
The next experiment deals with T2, SPIC (Homo sapiens, UniProt Q8N5J4 1-248).
T2 sequence: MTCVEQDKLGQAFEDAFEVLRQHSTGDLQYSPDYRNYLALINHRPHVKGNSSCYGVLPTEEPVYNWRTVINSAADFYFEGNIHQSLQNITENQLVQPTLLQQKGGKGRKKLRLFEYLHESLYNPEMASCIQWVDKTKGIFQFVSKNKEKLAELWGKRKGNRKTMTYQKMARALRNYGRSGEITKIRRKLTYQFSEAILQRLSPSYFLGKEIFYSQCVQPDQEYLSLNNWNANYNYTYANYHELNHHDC
As to conditions: protein: recombinant; tags: N-terminal GST; dsDNA, one strand shown. In a few lines: as §1

The next experiment deals with ELF4 (Homo sapiens, UniProt Q99607 1-663). As to conditions: protein: recombinant; tags: N-terminal GST; dsDNA, one strand shown. An outline of the steps: as §1
Sequence of ELF4 (Q99607 whole entry): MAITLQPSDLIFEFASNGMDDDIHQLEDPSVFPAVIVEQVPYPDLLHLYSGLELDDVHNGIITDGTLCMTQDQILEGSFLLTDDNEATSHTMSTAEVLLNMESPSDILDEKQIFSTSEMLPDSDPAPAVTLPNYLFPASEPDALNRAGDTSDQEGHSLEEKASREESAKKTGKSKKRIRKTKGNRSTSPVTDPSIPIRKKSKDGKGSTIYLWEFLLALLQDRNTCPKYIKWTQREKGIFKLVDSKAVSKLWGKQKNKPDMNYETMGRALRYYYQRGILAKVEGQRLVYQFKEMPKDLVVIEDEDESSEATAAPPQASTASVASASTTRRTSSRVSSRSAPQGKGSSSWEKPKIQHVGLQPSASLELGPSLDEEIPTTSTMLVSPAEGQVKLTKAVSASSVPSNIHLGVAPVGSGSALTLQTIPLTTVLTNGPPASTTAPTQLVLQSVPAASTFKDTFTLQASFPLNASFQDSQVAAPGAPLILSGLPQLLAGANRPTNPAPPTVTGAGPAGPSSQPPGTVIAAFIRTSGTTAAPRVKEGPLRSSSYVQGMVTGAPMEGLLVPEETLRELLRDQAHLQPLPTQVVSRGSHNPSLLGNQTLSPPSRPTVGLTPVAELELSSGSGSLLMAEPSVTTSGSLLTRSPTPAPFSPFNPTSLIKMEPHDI
The target in another experiment is T3, ELK4 (Homo sapiens, UniProt P28324-2 1-405).
T3 sequence: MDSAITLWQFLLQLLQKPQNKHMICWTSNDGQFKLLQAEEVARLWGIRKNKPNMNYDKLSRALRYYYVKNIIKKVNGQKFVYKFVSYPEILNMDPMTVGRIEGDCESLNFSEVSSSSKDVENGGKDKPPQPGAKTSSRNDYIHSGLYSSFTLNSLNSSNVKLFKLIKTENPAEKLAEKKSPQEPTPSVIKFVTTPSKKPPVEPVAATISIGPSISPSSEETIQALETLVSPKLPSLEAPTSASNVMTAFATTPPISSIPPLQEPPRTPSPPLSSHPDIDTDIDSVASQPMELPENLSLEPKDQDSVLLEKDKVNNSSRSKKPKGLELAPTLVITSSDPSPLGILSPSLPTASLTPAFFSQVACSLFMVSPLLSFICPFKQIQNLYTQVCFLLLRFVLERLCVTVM
As to conditions: protein: recombinant; tags: N-terminal GST; dsDNA, one strand shown. An outline of the steps:
as §1

A further experiment addresses T4, ETV2 (Homo sapiens, UniProt O00321 1-342).
T4 sequence: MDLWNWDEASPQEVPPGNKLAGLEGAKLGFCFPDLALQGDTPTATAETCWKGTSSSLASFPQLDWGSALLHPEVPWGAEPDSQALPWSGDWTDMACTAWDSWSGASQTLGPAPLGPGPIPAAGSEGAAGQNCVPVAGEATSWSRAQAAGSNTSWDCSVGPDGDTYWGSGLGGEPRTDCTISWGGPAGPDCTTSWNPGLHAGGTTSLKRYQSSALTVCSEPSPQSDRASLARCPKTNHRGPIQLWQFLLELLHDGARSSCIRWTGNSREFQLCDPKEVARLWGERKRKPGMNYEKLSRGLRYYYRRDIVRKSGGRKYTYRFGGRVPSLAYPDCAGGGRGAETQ
As to conditions: protein: recombinant; tags: N-terminal GST; dsDNA, one strand shown. An outline of the steps: as §1

In a further experiment the target is T5, ELF3 (Homo sapiens, UniProt P78545 1-371).
T5 sequence: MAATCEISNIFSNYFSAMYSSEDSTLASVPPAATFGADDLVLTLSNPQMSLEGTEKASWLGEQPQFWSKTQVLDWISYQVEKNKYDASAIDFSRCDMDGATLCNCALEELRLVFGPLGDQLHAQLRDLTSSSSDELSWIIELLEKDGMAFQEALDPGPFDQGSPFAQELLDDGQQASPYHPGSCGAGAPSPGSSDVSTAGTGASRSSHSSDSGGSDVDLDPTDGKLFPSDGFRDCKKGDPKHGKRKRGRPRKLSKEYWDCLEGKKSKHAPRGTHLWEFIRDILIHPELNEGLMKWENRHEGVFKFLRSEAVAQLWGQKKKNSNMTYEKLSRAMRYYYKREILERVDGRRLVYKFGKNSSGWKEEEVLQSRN
As to conditions: protein: recombinant; tags: N-terminal GST; dsDNA, one strand shown. In a few lines: as §1

Another experiment has as its target CRX (Homo sapiens, UniProt O43186 1-299). As to conditions: protein: recombinant; tags: N-terminal GST; dsDNA, one strand shown. An outline of the steps:
as §1

In another experiment the target is ETV1 (Homo sapiens, UniProt P50549 1-477). As to conditions: protein: recombinant; tags: N-terminal GST; dsDNA, one strand shown. An outline of the steps: as §1
Sequence of ETV1 (P50549 whole entry): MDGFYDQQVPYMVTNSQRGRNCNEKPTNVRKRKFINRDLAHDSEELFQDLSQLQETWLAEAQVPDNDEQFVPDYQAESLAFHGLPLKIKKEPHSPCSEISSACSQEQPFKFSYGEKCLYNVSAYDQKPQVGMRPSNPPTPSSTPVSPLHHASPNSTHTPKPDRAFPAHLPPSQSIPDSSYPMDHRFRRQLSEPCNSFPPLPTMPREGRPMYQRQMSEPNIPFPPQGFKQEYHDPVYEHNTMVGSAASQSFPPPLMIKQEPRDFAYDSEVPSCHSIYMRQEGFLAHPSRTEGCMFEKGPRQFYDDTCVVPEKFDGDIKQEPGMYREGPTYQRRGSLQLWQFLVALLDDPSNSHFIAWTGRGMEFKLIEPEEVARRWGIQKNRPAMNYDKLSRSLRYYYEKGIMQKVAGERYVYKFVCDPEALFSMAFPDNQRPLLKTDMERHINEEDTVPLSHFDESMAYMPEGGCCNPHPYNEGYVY
The target in the next experiment is T6, ERF (Homo sapiens, UniProt P50548 1-548).
T6 sequence: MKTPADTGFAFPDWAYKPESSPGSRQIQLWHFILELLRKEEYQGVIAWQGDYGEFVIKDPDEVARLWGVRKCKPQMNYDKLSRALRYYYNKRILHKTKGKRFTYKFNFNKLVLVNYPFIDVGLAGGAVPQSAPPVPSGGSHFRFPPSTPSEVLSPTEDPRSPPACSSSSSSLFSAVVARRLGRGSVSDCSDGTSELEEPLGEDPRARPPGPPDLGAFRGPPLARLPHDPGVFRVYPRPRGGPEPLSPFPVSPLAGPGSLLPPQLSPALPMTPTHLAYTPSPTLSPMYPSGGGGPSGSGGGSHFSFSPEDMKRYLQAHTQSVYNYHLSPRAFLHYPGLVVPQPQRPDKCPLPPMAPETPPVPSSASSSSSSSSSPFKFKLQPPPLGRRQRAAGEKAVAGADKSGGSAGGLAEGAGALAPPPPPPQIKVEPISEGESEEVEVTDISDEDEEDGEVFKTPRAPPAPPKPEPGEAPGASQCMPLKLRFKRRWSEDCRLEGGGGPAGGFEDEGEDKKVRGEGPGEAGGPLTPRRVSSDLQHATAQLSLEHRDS
As to conditions: protein: recombinant; tags: N-terminal GST; dsDNA, one strand shown. In a few lines:
as §1

The target of the next experiment is T7, ETV3L (Homo sapiens, UniProt Q6ZN32 1-361).
T7 sequence: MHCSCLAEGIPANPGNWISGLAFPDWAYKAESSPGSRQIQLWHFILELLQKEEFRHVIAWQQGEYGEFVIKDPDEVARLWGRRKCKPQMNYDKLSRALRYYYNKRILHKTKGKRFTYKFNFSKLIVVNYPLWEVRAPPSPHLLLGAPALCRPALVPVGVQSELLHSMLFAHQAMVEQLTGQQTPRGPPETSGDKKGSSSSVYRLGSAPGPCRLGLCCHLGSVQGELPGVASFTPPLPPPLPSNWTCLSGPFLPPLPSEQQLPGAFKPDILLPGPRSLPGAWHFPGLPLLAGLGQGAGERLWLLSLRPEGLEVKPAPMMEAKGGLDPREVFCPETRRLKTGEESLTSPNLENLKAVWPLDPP
As to conditions: protein: recombinant; tags: N-terminal GST; dsDNA, one strand shown. An outline of the steps:
as §1

Another experiment concerns the target T8, ETS2 (Homo sapiens, UniProt P15036 1-469).
T8 sequence: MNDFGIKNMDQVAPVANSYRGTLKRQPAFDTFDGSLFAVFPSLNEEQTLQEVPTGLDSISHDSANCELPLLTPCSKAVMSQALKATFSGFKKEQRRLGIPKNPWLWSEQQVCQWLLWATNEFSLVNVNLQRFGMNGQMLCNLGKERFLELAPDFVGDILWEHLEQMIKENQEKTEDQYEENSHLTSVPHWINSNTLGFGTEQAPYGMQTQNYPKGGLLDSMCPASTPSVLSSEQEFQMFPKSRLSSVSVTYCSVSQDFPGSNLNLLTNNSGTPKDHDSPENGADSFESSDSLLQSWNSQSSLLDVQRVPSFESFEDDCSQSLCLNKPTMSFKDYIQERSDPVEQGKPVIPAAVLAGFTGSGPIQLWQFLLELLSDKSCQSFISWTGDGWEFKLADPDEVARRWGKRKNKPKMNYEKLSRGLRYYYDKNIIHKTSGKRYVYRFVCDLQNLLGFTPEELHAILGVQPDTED
As to conditions: protein: recombinant; tags: N-terminal GST; dsDNA, one strand shown. In a few lines: as §1

For another experiment, the target named is T9, SPDEF (Homo sapiens, UniProt O95238 1-335).
T9 sequence: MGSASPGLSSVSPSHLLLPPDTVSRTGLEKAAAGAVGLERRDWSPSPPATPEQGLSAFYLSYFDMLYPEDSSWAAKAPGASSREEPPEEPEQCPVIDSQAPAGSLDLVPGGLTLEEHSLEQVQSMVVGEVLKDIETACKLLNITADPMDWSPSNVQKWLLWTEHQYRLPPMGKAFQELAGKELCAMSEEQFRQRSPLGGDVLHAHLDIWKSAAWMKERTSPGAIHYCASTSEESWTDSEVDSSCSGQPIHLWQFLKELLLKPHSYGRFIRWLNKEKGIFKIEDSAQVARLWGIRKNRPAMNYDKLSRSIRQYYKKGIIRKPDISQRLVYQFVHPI
As to conditions: protein: recombinant; tags: N-terminal GST; dsDNA, one strand shown. In a few lines: as §1

The next experiment deals with T10, ETV7 (Homo sapiens, UniProt Q9Y603 1-341).
T10 sequence: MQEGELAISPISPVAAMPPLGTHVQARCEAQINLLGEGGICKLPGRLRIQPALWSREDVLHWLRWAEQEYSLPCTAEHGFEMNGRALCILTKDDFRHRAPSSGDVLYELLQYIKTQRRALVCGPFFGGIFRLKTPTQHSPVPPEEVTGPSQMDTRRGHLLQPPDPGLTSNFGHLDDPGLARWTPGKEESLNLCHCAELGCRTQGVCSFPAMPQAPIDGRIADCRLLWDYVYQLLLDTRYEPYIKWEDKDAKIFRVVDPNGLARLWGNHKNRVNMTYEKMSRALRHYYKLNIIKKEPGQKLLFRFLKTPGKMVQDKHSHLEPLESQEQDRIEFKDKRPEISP
As to conditions: protein: recombinant; tags: N-terminal GST; dsDNA, one strand shown. In a few lines: as §1

Another experiment has as its target T11, ELF5 (Homo sapiens, UniProt Q9UKW6-2 1-255).
T11 sequence: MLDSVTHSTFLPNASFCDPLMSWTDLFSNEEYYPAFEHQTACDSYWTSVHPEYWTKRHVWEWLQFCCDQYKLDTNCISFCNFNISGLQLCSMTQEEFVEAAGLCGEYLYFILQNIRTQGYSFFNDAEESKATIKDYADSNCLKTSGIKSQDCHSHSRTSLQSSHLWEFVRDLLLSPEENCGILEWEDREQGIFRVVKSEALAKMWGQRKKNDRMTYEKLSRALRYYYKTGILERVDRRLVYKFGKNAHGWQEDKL
As to conditions: protein: recombinant; tags: N-terminal GST; dsDNA, one strand shown. An outline of the steps: as §1

The next experiment concerns the target T12, ETV3 (Homo sapiens, UniProt P41162-2 1-143).
T12 sequence: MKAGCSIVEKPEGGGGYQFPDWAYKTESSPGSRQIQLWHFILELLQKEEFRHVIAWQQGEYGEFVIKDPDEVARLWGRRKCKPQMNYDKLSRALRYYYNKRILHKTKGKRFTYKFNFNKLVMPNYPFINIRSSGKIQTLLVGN
As to conditions: protein: recombinant; tags: N-terminal GST; dsDNA, one strand shown. An outline of the steps:
as §1

The next experiment addresses ETV6 (Homo sapiens, UniProt P41212 1-452). As to conditions: protein: recombinant; tags: N-terminal GST; dsDNA, one strand shown. An outline of the steps:
as §1

Sequence of CRX (O43186 whole entry): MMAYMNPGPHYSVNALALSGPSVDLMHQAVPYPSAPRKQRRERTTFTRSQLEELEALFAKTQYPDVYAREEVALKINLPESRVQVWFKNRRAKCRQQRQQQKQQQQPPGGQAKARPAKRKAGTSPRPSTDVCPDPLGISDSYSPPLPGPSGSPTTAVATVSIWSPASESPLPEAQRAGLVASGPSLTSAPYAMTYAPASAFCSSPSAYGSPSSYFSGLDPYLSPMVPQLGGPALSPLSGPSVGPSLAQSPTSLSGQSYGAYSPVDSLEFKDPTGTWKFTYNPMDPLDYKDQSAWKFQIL
Sequence of ETV6 (P41212 whole entry): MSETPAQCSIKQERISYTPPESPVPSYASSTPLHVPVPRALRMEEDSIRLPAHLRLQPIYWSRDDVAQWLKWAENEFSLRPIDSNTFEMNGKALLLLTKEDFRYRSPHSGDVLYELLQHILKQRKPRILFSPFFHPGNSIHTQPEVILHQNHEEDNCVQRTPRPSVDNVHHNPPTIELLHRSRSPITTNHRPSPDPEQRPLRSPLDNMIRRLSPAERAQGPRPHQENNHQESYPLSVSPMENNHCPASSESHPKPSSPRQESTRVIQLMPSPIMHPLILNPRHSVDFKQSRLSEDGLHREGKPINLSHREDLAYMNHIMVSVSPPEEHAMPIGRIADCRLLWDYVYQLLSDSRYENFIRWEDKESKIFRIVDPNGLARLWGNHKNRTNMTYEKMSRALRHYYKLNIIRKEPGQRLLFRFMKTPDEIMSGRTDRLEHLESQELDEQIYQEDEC
Sequence of ETV5 (P41161 whole entry): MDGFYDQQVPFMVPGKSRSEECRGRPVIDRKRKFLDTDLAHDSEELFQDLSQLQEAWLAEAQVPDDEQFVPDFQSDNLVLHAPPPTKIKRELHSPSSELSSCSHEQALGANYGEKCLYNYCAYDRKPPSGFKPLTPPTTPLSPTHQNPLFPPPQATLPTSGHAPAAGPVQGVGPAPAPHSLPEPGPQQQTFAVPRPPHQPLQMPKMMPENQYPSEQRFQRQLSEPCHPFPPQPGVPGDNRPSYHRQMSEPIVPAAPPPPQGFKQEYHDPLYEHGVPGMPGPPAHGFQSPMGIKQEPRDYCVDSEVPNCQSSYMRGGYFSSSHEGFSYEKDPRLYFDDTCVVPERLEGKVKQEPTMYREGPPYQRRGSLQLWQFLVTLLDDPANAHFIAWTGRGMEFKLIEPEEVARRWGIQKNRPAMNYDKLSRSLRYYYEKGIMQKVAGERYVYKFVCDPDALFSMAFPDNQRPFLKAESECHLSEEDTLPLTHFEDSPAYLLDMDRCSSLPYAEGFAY

Take TATGTA: the binding signal with FEV was 1.28 fold enrichment (6-mer frequency, TF over GST control); in the experiment with ETV5 it was 1.25 fold enrichment (6-mer frequency, TF over GST control); with HSF1, 1.28 fold enrichment (6-mer frequency, TF over GST control); in the experiment with SPIC, 1.26 fold enrichment (6-mer frequency, TF over GST control); with ELF4, 1.38 fold enrichment (6-mer frequency, TF over GST control); with ELK4 it was 1.39 fold enrichment (6-mer frequency, TF over GST control). The binding signal with ETV2 is 1.23 fold enrichment (6-mer frequency, TF over GST control); with ELF3, 1.52 fold enrichment (6-mer frequency, TF over GST control); in the experiment with CRX it was 1.51 fold enrichment (6-mer frequency, TF over GST control); with ETV1, 1.3 fold enrichment (6-mer frequency, TF over GST control); with ERF, 1.36 fold enrichment (6-mer frequency, TF over GST control); with ETV3L it was 1.29 fold enrichment (6-mer frequency, TF over GST control). For the same sequence, the binding signal with ETS2 is 1.38 fold enrichment (6-mer frequency, TF over GST control); with SPDEF it was 1.35 fold enrichment (6-mer frequency, TF over GST control); in the experiment with ETV7, 1.35 fold enrichment (6-mer frequency, TF over GST control); in the experiment with ELF5, 1.26 fold enrichment (6-mer frequency, TF over GST control); with ETV3 it was 1.25 fold enrichment (6-mer frequency, TF over GST control); with ETV6, 1.28 fold enrichment (6-mer frequency, TF over GST control).

The values above are taken from PMC7862700, “An all-to-all approach to the identification of sequence-specific readers for epigenetic DNA modifications on cytosine”.
